Screening results (PubChem)
Rows were chosen to be rich in hits. Some 4% of all compounds tested hit in one or more screens of this group.
RAD52 anneal inh – blocks human RAD52 DNA annealing. P43351. recombinant RAD52 DNA annealing, FRET fluorescence. inhibition, % at 18.7 µM. hit rate 0.46% among 360,000. AID 651710;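 active means every replicate showing at least 50% inhibition; inconclusive means mean inhibition at least 50% but not in every replicate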
Target sequence (P43351 whole entry, looked up): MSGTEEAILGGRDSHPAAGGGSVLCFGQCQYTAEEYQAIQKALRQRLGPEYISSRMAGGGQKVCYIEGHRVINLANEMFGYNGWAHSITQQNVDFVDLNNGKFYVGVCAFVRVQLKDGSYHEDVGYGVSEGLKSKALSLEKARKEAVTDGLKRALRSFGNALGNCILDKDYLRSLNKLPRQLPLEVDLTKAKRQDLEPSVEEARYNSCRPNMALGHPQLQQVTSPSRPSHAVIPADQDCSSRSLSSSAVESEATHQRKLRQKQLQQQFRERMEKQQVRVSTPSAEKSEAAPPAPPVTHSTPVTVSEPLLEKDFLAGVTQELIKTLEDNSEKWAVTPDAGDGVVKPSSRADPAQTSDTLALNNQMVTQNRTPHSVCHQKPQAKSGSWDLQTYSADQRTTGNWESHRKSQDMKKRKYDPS
FGF22 binding – FGF22 (human) thermal shift binding | Q9HCT0 | recombinant FGF22 thermal shift, SYPRO orange fluorescence; percent of sucrose octasulfate shift, DMSO zero | activity (Tm shift, normalised), % at 9.99 µM | hit rate 1.5% among 340,000 | AID 651658;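 active means mean Tm shift, scaled 0 neutral to 100 positive control, at about 1.3% or above, every replicate too, limit read from the data; inconclusive means no clear call, values can overlap the other calls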
Target sequence (Q9HCT0 whole entry, looked up): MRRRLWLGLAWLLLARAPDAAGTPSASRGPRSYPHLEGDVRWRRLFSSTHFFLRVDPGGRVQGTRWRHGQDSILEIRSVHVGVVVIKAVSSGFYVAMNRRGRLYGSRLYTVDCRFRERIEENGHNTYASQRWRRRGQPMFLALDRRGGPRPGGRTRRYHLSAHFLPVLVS
DENV2 CPE rescue – inhibitors of DENV2 cytopathic effect; DENV2-infected cells, cytopathic effect rescue, plate reader; CPE inhibition, % at 9.99 µM; hit rate 1.7% among 350,000; AID 651640; in the data active means CPE inhibition above about 20%, passing the limit was not always enough; inconclusive means no clear call, values can overlap the other calls; tested in BHK-21 cells;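 further: 0% = median of neutral control wells and 100% = median of positive control wells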
ERAP1 inh – inhibitors of human ERAP1 aminopeptidase; recombinant ERAP1, Leu-AMC fluorescence, 60 min; inhibition, % at 10.7 µM; hit rate 0.15% among 340,000;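 active means mean replicate inhibition of at least 30%, or all replicates individually reaching that 30% level; inactive means mean below 30% and not every replicate reaching it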;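 further: 0% = neutral control wells and 100% = L-leucinethiol positive control wells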
AF4-AF9 inh – MLL-AF4/AF9 protein interaction inhibition. P42568. AlphaScreen, biotin-AF4 peptide binding to FLAG-AF9. inhibition, % at 10 µM. hit rate 0.47% among 350,000;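 active means every replicate reaching a set inhibition limit, whatever the replicate mean, cut at about 25% in these data; inconclusive means mean inhibition reaches that limit but some replicates miss it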;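 further: 0% = plate neutral control median and 100% = total signal loss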
* marks the source's active call; other numbers are inactive results; ? = inconclusive; . = no result given.

SMILES	RAD52 anneal inh	FGF22 binding	DENV2 CPE rescue	ERAP1 inh	AF4-AF9 inh
Cc1c(C=O)c2ccccc2n1CC(=O)NC(C)c1ccccc1 (stereo not drawn)	-24	43*	4	-4	0
CC(C)NC(=O)N(C)C[C@H]1Oc2ccc(NC(=O)NC3CCCCC3)cc2CC(=O)N([C@H](C)CO)C[C@H]1C	-11	0	-6	2	-2
C[C@@H]1CN([C@@H](C)CO)C(=O)Cc2cc(NC(=O)c3ccncc3)ccc2O[C@@H]1CN(C)Cc1ccc(C(F)(F)F)cc1	4	0	31*	2	-2
Cc1ccc(C2=NC3(CCCCC3)NC2=S)cc1	-30	0	22*	-1	1
O=C(C[C@@H]1CC[C@H](NC(=O)Nc2cc(F)ccc2F)[C@@H](CO)O1)NCCCN1CCOCC1	-1	0	2	4	0
O=S(=O)(N[C@@H]1CC[C@@H](CCn2cc(-c3ccccn3)nn2)O[C@@H]1CO)c1cccc(F)c1	-12	0	-3	-1	1
O=c1c2cc(Cl)ccc2nc(-c2ccccc2)n1O	-3	46*	7	6	2
CC(=O)N1CC2(C1)[C@H](c1ccc(-c3cccc(F)c3)cc1)[C@@H](CO)N2CC1CCOCC1	-14	0	-8	1	0
CNC[C@H]1Oc2c(NC(=O)Nc3ccc4c(c3)OCO4)cccc2C(=O)N([C@H](C)CO)C[C@H]1C	-6	0	?	-1	6
COC(=O)C1=C(C)N(C)C(=NCc2ccc(OC)cc2)NC1c1ccc(F)cc1 (stereo not drawn)	-5	0	50*	1	-2
CC(C)(O)c1cn([C@@H]2C[C@@H]3O[C@@H](CO)CC[C@@H]3O[C@@H]2CCc2ccc(-c3cccnc3)cc2)nn1	-7	.	-7	0	-3
O=C(OCC#CCSc1nnc(-c2cccc3ccccc23)o1)c1ccc(Cl)cc1	-19	0	-4	-1	5
CO[C@@H]1CN(C)C(=O)c2ccc(NS(=O)(=O)c3cccc(F)c3)cc2OC[C@H](C)N(C(=O)Cc2cccnc2)C[C@H]1C	-5	0	-1	-1	1
CO[C@@H]1CN(C)C(=O)c2ccc(NS(=O)(=O)c3ccccc3)cc2OC[C@H](C)N(Cc2cccnc2)C[C@H]1C	-16	0	-2	-2	3
O=[N+]([O-])c1ccc(Oc2ccc(/C=N/O)cc2)nc1	-11	43*	-4	4	2
O=C(Nc1nc(-c2ccc(-c3ccccc3)cc2)cs1)c1cc([N+](=O)[O-])ccc1N1CCOCC1	-16	43*	7	5	-10
CCOc1cc(/C=C\c2nc(O)c([N+](=O)[O-])c(=O)[nH]2)ccc1OC(C)C	-55	0	0	5	2
CO[C@@H](CN(C)C(=O)c1ccc2c(c1)OCO2)[C@@H](C)CN([C@@H](C)CO)S(=O)(=O)c1ccc(F)cc1	2	0	0	0	1
Cc1cc(/C=C2\SC(=O)NC2=O)c(C)n1-c1ccc(N2CCOCC2)cc1	-12	0	4	67*	2
O=C(O)Cn1nc(-c2ccccc2)cc1-c1ccccc1	-11	0	80*	-2	-2
Cc1c(NC(=O)CN2C(=O)c3ccc([N+](=O)[O-])cc3C2=O)c(=O)n(-c2ccccc2)n1C	-20	0	0	-1	-2
O=C(C[C@H]1C=C[C@H](NC(=O)Cc2ccccn2)[C@H](CO)O1)NCCc1ccccc1	-8	.	20	-3	-5
C[C@@H]1CN([C@H](C)CO)C(=O)Cc2cc(NC(=O)CCCN(C)C)ccc2O[C@H]1CN(C)C(=O)Nc1ccc2c(c1)OCO2	-75	0	1	5	-38
Oc1cccc2ccc(/C=C/c3c(F)cccc3Cl)nc12	-29	43*	0	2	4
C[C@@H]1CN([C@@H](C)CO)C(=O)c2cccc(NC(=O)NC3CCCCC3)c2O[C@@H]1CN(C)S(=O)(=O)c1ccc(Cl)cc1	-24	0	16	1	-1
SMILES	RAD52 anneal inh	FGF22 binding	DENV2 CPE rescue	ERAP1 inh	AF4-AF9 inh
COc1ccccc1N1CCN(C(=O)c2cc(S(=O)(=O)N3CCCCC3)ccc2C)CC1	-6	0	34*	3	4
CN(Cc1ccccc1)S(=O)(=O)c1ccc(Cl)c(C(=O)OCC(=O)NC2CCS(=O)(=O)C2)c1 (stereo not drawn)	-18	0	32*	1	4
CCOC(=O)NC(C)N1C(=O)C2C3C=CC(C3)C2C1=O (stereo not drawn)	-9	44*	8	-1	-1
C[C@@H]1CN([C@H](C)CO)C(=O)c2cc(N(C)C)ccc2O[C@@H]1CN(C)Cc1ccc(C(F)(F)F)cc1	6	0	-2	1	17
C[C@H]1CN([C@@H](C)CO)C(=O)Cc2cc(NC(=O)c3ccncc3)ccc2O[C@@H]1CN(C)C(=O)Nc1cccc2ccccc12	9	0	7	-3	-1
CNC[C@H]1Oc2ncc(C#Cc3ccccc3F)cc2C(=O)N([C@@H](C)CO)C[C@H]1C	2	0	71*	0	6
Cc1cccc(NC(=O)C[C@H]2CC[C@H]3[C@@H](COc4ccc(NC(=O)NC(C)C)cc4C(=O)N3C)O2)c1	11	.	-11	.	.
O=C(O)c1ccc(-n2nc(C(F)(F)F)c3c2CCCC3)cc1	-28	.	2	-2	-1
Cc1ccc(OCC(=O)NNC(=O)[C@@H]2CCCC[C@@H]2C(=O)O)c(Br)c1	-25	0	-5	-2	-2
CCOc1ccc(CN2CCN(CCCc3ccccc3)CC2CCO)cc1 (stereo not drawn)	-7	0	22*	-3	5
CC=Cc1ccc2n(c1=O)C[C@H]1[C@H](CO)[C@@H](C(=O)NCc3ccc4c(c3)OCO4)[C@@H]2N1C(=O)C1CC1 (mixture of isomers)	58*	0	-2	2	2
C=CC(=O)Nc1cccc(Oc2ccnc(Nc3ccc(N4CCN(C)CC4)cc3)n2)c1	93*	0	-5	13	70*
O=S(=O)(Nc1cccc(S(=O)(=O)N2CCCC2)c1)c1cccs1	-24	43*	7	4	2
CN=c1scc(-c2ccccc2F)n1/N=C/c1ccc[nH]1	-4	0	4	-2	45*
C[C@@H]1CN([C@@H](C)CO)C(=O)c2cc(-c3cncnc3)cnc2O[C@H]1CN(C)C(=O)Cc1cccnc1	9	0	1	-4	-8
O=C(C1CCOCC1)N1C[C@H]2[C@@H](c3ccccc31)[C@@H](CO)N2C(=O)c1ccccc1	-2	-1	97*	4	-2
C[C@@H]1CCCCO[C@@H](CN(C)CC2CCCCC2)[C@H](C)CN([C@@H](C)CO)C(=O)c2cc(NC(=O)Nc3ccc(F)cc3)ccc2O1	34	0	29*	-2	-3
OC(C1=CC(=Cc2ccncc2)c2ccccc21)c1ccncc1 (stereo not drawn)	-9	43*	-1	7	4
O=C(Nc1ccc(C(=O)N2CCN(c3ccncc3)CC2)cc1)c1ccc(Br)o1	48	0	23*	-5	2
C[C@@H]1CN([C@H](C)CO)C(=O)c2cc(N(C)C)ccc2O[C@@H](C)CCCCO[C@H]1CN(C)S(=O)(=O)c1cn(C)cn1	-34	.	3	1	1
